In the library only some 3.3% were active in any assay of this set; here they are far more common.
esBAF inh – inhibitors of esBAF chromatin remodeling in mouse ES cells; 350,000 compounds, 2% hits; reporter increase, % at 12.5 µM; Bmi1-luciferase knock-in reporter, 24 h; 100% = twice the neutral-well signal; in the data active means activation above about 40%;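 further: 0% = median of the plate's neutral control wells and 100% = double that signal; a rise in the Bmi1 reporter signal indicates esBAF inhibition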
697 NFkB inh – inhibitors of the PMA/ionomycin-induced NF-kB reporter in 697 B cells; inhibition, % at 4 µM; 697 B-cell NF-kB luciferase reporter, 16 h; 330,000 compounds, 0.33% hits; in the data active means inhibition above about 35%
Jurkat NFkB inh – inhibitors of the PMA/ionomycin-induced NF-kB reporter in Jurkat cells; PMA/ionomycin-induced NF-kB luciferase reporter, luminescence; inhibition, % at 4 µM; 330,000 compounds, 0.53% hits; AID 435003; in the data active means inhibition above about 50%
Gli-Sufu antag – blocks Gli-Sufu signaling in a luciferase reporter; inhibition, % at 5 µM; Sufu-KO-LIGHT fibroblasts, Gli luciferase reporter luminescence; 340,000 compounds, 0.74% hits;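 active means inhibition above about 55%, limit read from the data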;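 further: 0% = DMSO-treated cells and 100% = wells with medium but no cells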
SMARCA2 act – SMARCA2 function activation, primary screen; 370,000 compounds, 1% hits; MG213 cells, MMTV-luciferase reporter, dexamethasone, overnight; activation, % at 9.1 µM; in the data active means activation above about 7.8%;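 further: 0% = vehicle wells and 100% = reference activator wells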
Jurkat NFkB conf – lowers PMA/ionomycin-induced NF-kB signal in Jurkat cells; shares compounds with Jurkat NFkB inh; Jurkat NF-kB luciferase, 16 h; inhibition, % at 4 µM; 2,700 compounds, 27% hits; AID 435020;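 active means inhibition reaching about 45% at 4 µM in either replicate, limit read from the data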;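 further: plate controls were PMA/ionomycin stimulated DMSO wells for no effect and unstimulated DMSO wells for full effect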
697 NFkB conf – inhibitors of the PMA/ionomycin-induced NF-kB reporter in 697 B cells, retest; shares compounds with 697 NFkB inh; inhibition, % at 4 µM; 2,000 compounds, 35% hits; 697 B-cell NF-kB luciferase, 16 h; in the data active means inhibition mostly above about 28%, no sharp cut-off; inactive means mostly below about 22%
Gli antag conf – Gli-SUFU antagonism confirmation, single concentration | shares compounds with Gli-Sufu antag | Sufu-KO-LIGHT cells, Gli luciferase reporter, luminescence | inhibition, % at 5 µM | 2,500 compounds, 40% hits;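 active means mean inhibition at 5 µM reaching about 45%, limit read from the data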;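 further: plate controls were DMSO-treated cells for no effect and wells lacking cells for full effect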
SufuKO cytotox – counter-screen for Gli-SUFU antagonists: cytotoxicity; shares compounds with Gli-Sufu antag; Sufu-KO-LIGHT cells cytotoxicity, ATP luminescence; cytotoxicity, % at 5 µM; 2,500 compounds, 32% hits;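 active means mean cytotoxicity at 5 µM above about 25%, limit read from the data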;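 further: cells exposed to compound overnight for roughly 16 to 18 hours; plate controls were DMSO wells with cells for no effect and medium without cells for full effect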
Wnt3a cs – Wnt3a reporter inhibition counter-screen | AID 651995 | shares compounds with Gli-Sufu antag | inhibition, % at 6.25 µM | Wnt-LIGHT cells, Wnt3a-driven luciferase reporter, luminescence | 2,500 compounds, 20% hits;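 active means mean inhibition above about 25%, limit read from the data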
Numbers without * were called inactive; · = not tested or not shown.

SMILES | esBAF inh | 697 NFkB inh | Jurkat NFkB inh | Gli-Sufu antag | SMARCA2 act | Jurkat NFkB conf | Gli antag conf | SufuKO cytotox | Wnt3a cs | others
C/C(=N\NC(=O)C1COc2ccccc2O1)c1ccccn1 (stereo not given) | 2 | -3 | 73* | 89* | -1 | 12 | 73* | 44* | 53*
COc1ccc(N2CCc3c(C)nc4c(OC)cc(OC)cc4c32)cc1 | · | -24 | 51* | 54 | 3 | 10 | 27 | 5 | -42
Cc1cccc(/C(N)=N/OC(=O)c2ccc(Cl)cc2Cl)c1 | · | -358 | -202 | -93 | 1 | -53 | · | · | · | 697 NFkB conf=-277
COc1ccc(C)cc1NS(=O)(=O)c1ccc(-c2cnc(C3CC3)o2)cc1 | -29 | -272 | 66* | 66* | -3 | 68* | 62* | 66* | 15 | 697 NFkB conf=-213
COc1ccc(-c2cc3nc4n(c(=O)c3s2)CCCCC4)cc1 | 7 | -267 | -173 | -86 | 1 | -120 | · | · | · | 697 NFkB conf=-322
CCN1/C(=C/C=C/c2oc3ccc(-c4ccccc4)cc3[n+]2CC)Oc2ccc(-c3ccccc3)cc21 | -85 | 48* | 98* | 88* | -12 | 21 | 90* | 35* | 39* | 697 NFkB conf=-17
C/C(=N\NC(=O)C(c1ccccc1)c1ccccc1)c1ccccn1 | · | -12 | 79* | 89* | -10 | 16 | 56* | 31* | 37*
c1ccc2c(c1)CCN(c1nc3cc4c(cc3s1)OCO4)C2 | -25 | -304 | -190 | -72 | 0 | -132 | · | · | · | 697 NFkB conf=-263
CCOc1ccccc1CNS(=O)(=O)c1ccc(-c2cnc(C3CC3)o2)cc1 | -31 | -58 | 57* | 55 | -5 | 55* | 55* | 59* | -58
C[C@H]1CN([C@@H](C)CO)C(=O)Cc2cc(NC(=O)Cn3cnnn3)ccc2O[C@@H]1CN(C)CC1CCCCC1 | -1 | · | · | · | · | · | · | · | ·
CC(Nc1ncnc2ccccc12)c1ccccc1 (stereo not given) | -23 | 32 | 50* | 63* | -6 | 63* | 73* | 34* | 41*
COc1cc(-c2c(-c3cc(OC)c(OC)c(OC)c3)noc2C)ccc1F | · | -280 | 71* | 51 | 1 | 47* | 67* | 65* | 0 | 697 NFkB conf=-162
CCCCOC(=O)Nc1nc2ccccc2s1 | · | -144 | -155 | -93 | 5 | -105 | · | · | ·
CCOC(=O)N1CCC(Nc2cc(C)nc3c(-c4ccccc4OC)c(C)nn23)CC1 | 2 | -29 | -10 | · | -5 | · | · | · | ·
CC(C)NC(=O)N(C)C[C@@H]1Oc2ccc(NC(=O)Nc3ccc(F)cc3)cc2C(=O)N([C@H](C)CO)C[C@@H]1C | -1 | · | · | · | · | · | · | · | ·
CC1CC(C)CN(CCCNC(=O)c2ccc(CS(=O)(=O)Cc3cccc(Cl)c3)o2)C1 (stereo not given) | -7 | 10 | 5 | 54 | 0 | · | 26 | 9 | -33
NC(=O)CC(NC(=O)c1ccc(Br)cc1)c1ccc(N2CCCCCC2)c([N+](=O)[O-])c1 (stereo not given) | -17 | 0 | 54* | 61* | -2 | 47 | 32 | 23 | -109
CCOC(=O)c1c(NCC2CCCO2)c2ccccc2[nH]c1=O (stereo not given) | · | 1 | -5 | 6 | -2 | · | · | · | ·
Cc1ccnc(NC(=O)c2sc3ccccc3c2Cl)c1 | · | -401 | -153 | 4 | 1 | -88 | · | · | · | 697 NFkB conf=-287
Nc1nc(Cl)nc2c1ncn2[C@H]1C[C@H](O)[C@@H](CO)O1 | -37 | 57* | 65* | 83* | -2 | 41 | 68* | 25* | 50* | 697 NFkB conf=68*
